From PubChem BioAssay (Tox21)
Records with an inconclusive call do not appear. A number with no mark means an inactive call. Active and inactive are the calls of the source. The call rests on the fitted dose curve; in most records, active means well fitted activation curve with a large enough effect in the signal ratio in the repeat runs (not every such curve was filed as active); inconclusive means weak or mixed curves, or effect the other way; inactive means flat fitted curve, though single readings scatter; the % refers to the signal ratio.

molecular target: Bile acid receptor (Homo sapiens) (UniProt Q96RI1); assay: qHTS assay to identify small molecule agonists of the farnesoid-X-receptor (FXR) signaling pathway (AID 743220); settings: HEK293T FXR-UAS-bla, beta-lactamase FRET ratio, 16 h; series mostly up to 62.6 µM; activation: at the top concentration
Sequence (Q96RI1 whole entry, looked up): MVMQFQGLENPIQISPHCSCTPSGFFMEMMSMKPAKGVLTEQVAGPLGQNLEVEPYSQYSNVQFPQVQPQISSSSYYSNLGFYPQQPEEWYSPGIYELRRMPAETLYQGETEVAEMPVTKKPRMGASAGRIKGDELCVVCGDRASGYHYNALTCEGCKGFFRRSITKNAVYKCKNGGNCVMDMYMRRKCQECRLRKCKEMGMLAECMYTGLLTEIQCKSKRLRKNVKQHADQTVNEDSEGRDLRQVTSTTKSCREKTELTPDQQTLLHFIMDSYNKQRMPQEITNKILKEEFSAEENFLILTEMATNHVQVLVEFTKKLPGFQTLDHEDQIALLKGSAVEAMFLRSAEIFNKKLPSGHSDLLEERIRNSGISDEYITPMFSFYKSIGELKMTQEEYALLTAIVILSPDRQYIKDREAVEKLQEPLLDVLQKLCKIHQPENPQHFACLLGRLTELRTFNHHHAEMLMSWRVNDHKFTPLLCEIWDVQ
Source text: National Center for Advancing Translational Sciences [NCATS]
NIH Chemical Genomics Center [NCGC]
U.S. Environmental Protection Agency [EPA]
National Institutes of Environmental Health Sciences [NIEHS]
National Toxicology Program [NTP]
U.S. Food and Drug Administration [FDA]
The farnesoid-X-receptor (FXR), a nuclear hormone receptor, is highly expressed in liver, intestine, kidney and adrenal cortex. Natural ligands of FXR are the bile acids (Cholic acid, Chenodeoxy cholic acid etc). FXR is an important regulator of diverse metabolic pathways, including the bile acid homeostasis, lipid and glucose metabolisms. FXR regulates the expression of target genes by binding either as a monomer or as a heterodimer with the retinoid X receptor (RXR). Numerous studies have reported that FXR exerts protective function during cholestasis, diabetes, liver regeneration, and cancer. To identify compounds that activate FXR signaling, GeneBLAzer FXR-UAS-bla HEK 293T cell line (Invitrogen, Carlsbad, CA) containing a beta-lactamase reporter gene under the control of a UAS response element was used to screen the Tox21 10K compound library.
Tox21 Assay Protocol Summary:
FXR-bla cells were dispensed at 5000 cells/5uL/well in 1536-well black wall/clear bottom plates using a Multidrop Combi (Thermo Fisher Scientific, Waltham, MA) dispenser. After the assay plates were incubated at 37C and 5% CO2 for 5 h, 23 nL of compounds dissolved in DMSO, positive controls or DMSO only was transferred to the assay plate by a Pintool station (Kalypsys, San Diego, CA). The assay plates were incubated at 37C for 16 h. After 1 uL of LiveBLAzerTM B/G FRET substrate was added using a Bioraptr Flying Reagent Dispenser (FRD) workstation (Beckman Coulter, Indianapolis, IN), the plates were incubated at room temperature for 2 h, and fluorescence intensity was measured by an Envision plate reader (PerkinElmer, Shelton, CT).
On the % scale 0 is the no-effect control and ±100 the full control effect.

`CC1CCC(C(C)C)C(OC(=O)c2ccccc2N)C1` (stereo not given) was tested. Which “activation” value did it give?
The value was 5.71%.

Which “activation” value does the source give for `Oc1cc(Cl)c(Cl)c(Cl)c1` here?
Its value is -0.261%.

Which “activation” value does the source give for `CC(C)OC(=O)C(O)(c1ccc(Cl)cc1)c1ccc(Cl)cc1` here?
Its value is 1.88%.

For `Nc1ccc(Sc2ccc(N)cc2)cc1`, which “activation” value is on record?
The value was 4.49% [at 81.1 µM].

With `N#CNC#N` as the compound, how does the “activation” value read?
The value was -0.0899% [at 81.1 µM].

How did the “activation” value turn out when `O=c1oc2ccccc2c(O)c1Cc1c(O)c2ccccc2oc1=O` was run?
Its value is -0.508%.

Which “activation” value does the source give for `C[C@]12Cc3nonc3C[C@@H]1CC[C@@H]1[C@@H]2CC[C@@]2(C)[C@H]1CC[C@]2(C)O` here?
The value was -1.15%.

For `CC1(c2ccc(Oc3ccccc3)cc2)OC(=O)N(Nc2ccccc2)C1=O` (stereo not given), which “activation” value is on record?
The value was -1.91% [at 81.1 µM].

For `O=C(Nc1ccc2[nH]ccc2c1)c1cc2cc(F)ccc2n1Cc1cccc(F)c1`, which “activation” value is on record?
The value was 3.7%.

With `O=C(O)COc1nc(Cl)c(Cl)cc1Cl` as the compound, how does the “activation” value read?
Its value is -5.47% [at 81.1 µM].

How did the “activation” value turn out when `OC(c1ccc(Cl)cc1)(c1ccc(Cl)cc1)C(Cl)(Cl)Cl` was run?
Its value is 5.88%.

Which “activation” value does the source give for `ClC(Cl)=C(Cl)Cl` here?
The value was 1.36%.

Which “activation” value does the source give for `Cc1cc(C)c(C2=C(OC(=O)CC(C)(C)C)C3(CCCC3)OC2=O)c(C)c1` here?
The value was 0.242% [at 81.1 µM].

Which “activation” value does the source give for `CS(=O)(=O)c1ccc(C(=O)C2C(=O)CCCC2=O)c([N+](=O)[O-])c1` here?
The value was -4.94% [at 81.1 µM].

With `N#CSCSC#N` as the compound, how does the “activation” value read?
The value was -4.94%.

How did the outcome turn out when `c1ccc(Nc2ccc3ccccc3c2)cc1` was run?
The outcome was “inactive”.

Which “activation” value does the source give for `CCCSP(=O)(OCC)SCCC` here?
Its value is 6.26% [at 81.1 µM].

For `CC(C)C1CCC(Cc2ccc(Cl)cc2)C1(O)Cn1cncn1` (stereo not given), which “activation” value is on record?
Its value is -9.59%.

Which “activation” value does the source give for `Clc1ccc(-c2ccc(Cl)c(Cl)c2Cl)c(Cl)c1Cl` here?
The value was 2.24%.

Which “activation” value does the source give for `Cn1cc(C2=C(c3cn(C4CCN(Cc5ccccn5)CC4)c4ccccc34)C(=O)NC2=O)c2ccccc21` here?
The value was -5.4%.

`Oc1ccc(C2(c3ccc(O)cc3)CCCCC2)cc1` was tested. Which “activation” value did it give?
Its value is 3.86%.

For `COP(=S)(OC)Oc1cc(Cl)c(Br)cc1Cl`, which “activation” value is on record?
Its value is 5.24%.

With `FC(F)(F)c1cccc(C2=CCN(CCc3ccc4ccccc4c3)CC2)c1` as the compound, how does the “activation” value read?
Its value is 4.69%.

`Nc1ccccc1C(=O)Oc1ccc2ccccc2c1` was tested. Which “activation” value did it give?
Its value is 2.19%.

`CC(Cc1ccc(C(C)(C)C)cc1)CN1C[C@@H](C)O[C@@H](C)C1` (stereo not given in full) was tested. Which “activation” value did it give?
The value was 3.27%.

For `CC(=O)/C=C/c1ccc2c(c1)OCO2`, which “activation” value is on record?
Its value is -5.72% [at 81.1 µM].

Which “activation” value does the source give for `CN(C)c1ccc(N=Nc2ccccc2)cc1` here?
The value was -4.38%.

`CCOC(=O)OC1=C(c2cc(C)ccc2C)C(=O)NC12CCC(OC)CC2` (stereo not given) was tested. Which “activation” value did it give?
Its value is -1.06%.

`Clc1ccc(C(c2ccc(Cl)cc2)C(Cl)(Cl)Cl)cc1` was tested. Which outcome did it give?
Its outcome is “inactive”.

`FC(Cl)(Cl)Cl` was tested. Which “activation” value did it give?
Its value is -2.41%.

With `O=c1[nH]c2ccccc2n1C1CCN(CCCC(c2ccc(F)cc2)c2ccc(F)cc2)CC1` as the compound, how does the “activation” value read?
The value was -5.24%.

For `CC(C)CC(C)(c1ccc(O)cc1)c1ccc(O)cc1`, which “activation” value is on record?
The value was 2.22%.

With `Cc1cc(C)cc(OP(=O)(Oc2cc(C)cc(C)c2)Oc2cc(C)cc(C)c2)c1` as the compound, how does the “activation” value read?
Its value is 0.709% [at 81.1 µM].

For `O=c1ssc(Cl)c1Cl`, which “activation” value is on record?
The value was 4.07%.

Which “activation” value does the source give for `CC1(C)[C@H](C(=O)O[C@H](C#N)c2cccc(Oc3ccccc3)c2)[C@@H]1/C=C(\Cl)C(F)(F)F` here?
Its value is 2.56%.

How did the “activation” value turn out when `COC12CC[C@@]3(C[C@@H]1C(C)(O)C(C)(C)C)[C@H]1Cc4ccc(O)c5c4[C@@]3(CCN1CC1CC1)[C@H]2O5` (stereo not given in full) was run?
Its value is -1.15% [at 81.1 µM].

How did the “activation” value turn out when `BrC(Br)Br` was run?
The value was 1.93%.

How did the “activation” value turn out when `O=C(CCCN1CCC2(CC1)C(=O)NCN2c1ccccc1)c1ccc(F)cc1` was run?
Its value is -0.627%.

Which “activation” value does the source give for `C[C@]12CC[C@@H]3c4ccc(OC(=O)N(CCCl)CCCl)cc4CC[C@H]3[C@@H]1CC[C@@H]2O` here?
The value was -0.135%.

`CC(C)OS(C)(=O)=O` was tested. Which “activation” value did it give?
The value was -0.424% [at 81.1 µM].
